Measurements taken from PubChem BioAssay (NCATS).
Results filed as inconclusive are left out. Active and inactive are the calls of the source. The call rests on the fitted dose curve; in most records, active means well fitted curve in the direction sought with a large enough effect; inconclusive means small, poorly fitted or top-dose-only effect, or another doubt; inactive means no such curve, though single readings can be large; an effect the other way counts as inactive or inconclusive.

Key:
C33A = assay: Primary qHTS to identify gynecologic anti-cancer compounds using libraries of approved drugs and bioactive compounds (AID 1345084); conditions: Gynecologic cancer cell panel viability, ATPlite luminescence, 48 h; series mostly up to 57.5 µM; further: nearly all actives have a fitted effect of over 55% in size
Method in brief: (§1)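 Cells, 1,000 per well, plated 16 h, then exposed 48 h at 37 C to compounds. Viability by ATPlite luminescence after 15 min at room temperature.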

CAOV3 = assay: as above; conditions: Gynecologic cancer cell panel viability, ATPlite luminescence, 48 h; series mostly up to 57.5 µM
Method in brief: as §1

CASKI = assay: as above; conditions: Gynecologic cancer cell panel viability, ATPlite luminescence, 48 h; series mostly up to 57.5 µM
Method in brief: as §1

Es-2 = assay: as above; conditions: Gynecologic cancer cell panel viability, ATPlite luminescence, 48 h; series mostly up to 57.5 µM
Method in brief: as §1

HeLa = assay: as above; conditions: Gynecologic cancer cell panel viability, ATPlite luminescence, 48 h; series mostly up to 57.5 µM
Method in brief: as §1

Hek293T = assay: as above; conditions: Gynecologic cancer cell panel viability, ATPlite luminescence, 48 h, control line for the selectivity index; series mostly up to 57.5 µM
Method in brief: as §1

JEG-3 = assay: as above; conditions: Gynecologic cancer cell panel viability, ATPlite luminescence, 48 h; series mostly up to 57.5 µM
Method in brief: as §1

OV90 = assay: as above; conditions: Gynecologic cancer cell panel viability, ATPlite luminescence, 48 h; series mostly up to 57.5 µM
Method in brief: as §1

PA-1 = assay: as above; conditions: Gynecologic cancer cell panel viability, ATPlite luminescence, 48 h; series mostly up to 57.5 µM
Method in brief: as §1

SKOV3 = assay: as above; conditions: Gynecologic cancer cell panel viability, ATPlite luminescence, 48 h; series mostly up to 57.5 µM
Method in brief: as §1

Tov-21-G = assay: as above; conditions: Gynecologic cancer cell panel viability, ATPlite luminescence, 48 h; series mostly up to 57.5 µM
Method in brief: as §1

Tov112D = assay: as above; conditions: Gynecologic cancer cell panel viability, ATPlite luminescence, 48 h; series mostly up to 57.5 µM
Method in brief: as §1

[1] = qHTS assay to identify inhibitors of the type 1 interferon - major histocompatibility complex class I in skeletal muscle: Counter screen cell viability and HiBit confirmation (AID 1347412); conditions: iHSKM muscle cells + IFN-b, HiBiT or CellTiter-Glo, 24 h, at 45.9 µM (top of the series); further: nearly all actives have a fitted effect of over 60% in size
Method in brief: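 Duplicate plates, pinned identically: one read for HiBiT-tagged endogenous HLA-B luminescence, the other for ATP-content viability via CellTiter Glo. Cells were genome-engineered human myoblasts given 4 ng/ml IFN-b; compounds 12-pt, 1:3 from 46 uM final; 24 hr exposure.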
On the % scale 0 is the no-effect control and ±100 the full control effect.

Cc1ccc(-c2ccc3c(ccc4sc5c(c43)NC[C@@H](C)NC5=O)n2)cn1
inactive: Potency (C33A) | Potency (CAOV3) | Potency (CASKI) | Potency (Es-2) | Potency (HeLa) | Potency (Hek293T) | Potency (JEG-3) | Potency (OV90) | Potency (PA-1) | Potency (SKOV3) | Potency (Tov-21-G) | Potency (Tov112D) | activity change, negative = inhibition ([1]; HiBiT) -1.05% | activity change, negative = inhibition ([1]; Viability) 10.5%

COC(=O)C1=C2Nc3ccccc3C23CCN2CCCC(C(C)O)(C1)C23 (stereo not given)
inactive: Potency (C33A) | Potency (CAOV3) | Potency (CASKI) | Potency (Es-2) | Potency (HeLa) | Potency (Hek293T) | Potency (JEG-3) | Potency (OV90) | Potency (PA-1) | Potency (Tov-21-G) | Potency (Tov112D)

CCN(Cc1cccnc1)C(=O)CN(c1ccc(OC)nc1)S(=O)(=O)c1ccccc1C
inactive: Potency (C33A) | Potency (CAOV3) | Potency (CASKI) | Potency (Es-2) | Potency (HeLa) | Potency (Hek293T) | Potency (JEG-3) | Potency (OV90) | Potency (PA-1) | Potency (Tov-21-G) | Potency (Tov112D)

OC[C@H]1O[C@@H](Oc2ccccc2)[C@H](O)[C@@H](O)[C@@H]1O
inactive: Potency (C33A) | Potency (CAOV3) | Potency (CASKI) | Potency (Es-2) | Potency (HeLa) | Potency (Hek293T) | Potency (JEG-3) | Potency (OV90) | Potency (PA-1) | Potency (Tov-21-G) | Potency (Tov112D)

C[C@@H]1CCN(C(=O)N2CCCC2)C[C@@H]1N(C)c1ncnc2[nH]ccc12
inactive: Potency (C33A) | Potency (CAOV3) | Potency (CASKI) | Potency (Es-2) | Potency (HeLa) | Potency (Hek293T) | Potency (JEG-3) | Potency (OV90) | Potency (PA-1) | Potency (SKOV3) | Potency (Tov112D)

CC(C)N(CCCCOCC(=O)NS(C)(=O)=O)c1cnc(-c2ccccc2)c(-c2ccccc2)n1
inactive: Potency (C33A) | Potency (CAOV3) | Potency (CASKI) | Potency (Es-2) | Potency (HeLa) | Potency (Hek293T) | Potency (JEG-3) | Potency (OV90) | Potency (PA-1) | Potency (Tov-21-G) | Potency (Tov112D)

C=C(C(=O)O)[C@@H]1CC[C@@]2(C)CC[C@H](O)[C@@]2(C(C)=O)C1
inactive: Potency (C33A) | Potency (CAOV3) | Potency (CASKI) | Potency (Es-2) | Potency (HeLa) | Potency (Hek293T) | Potency (JEG-3) | Potency (OV90) | Potency (PA-1) | Potency (Tov-21-G) | Potency (Tov112D)

Cc1cc(O)cc(O[C@@H]2O[C@H](CO)[C@@H](O)[C@H](O)[C@H]2O)c1
inactive: Potency (C33A) | Potency (CAOV3) | Potency (CASKI) | Potency (Es-2) | Potency (HeLa) | Potency (Hek293T) | Potency (JEG-3) | Potency (OV90) | Potency (PA-1) | Potency (Tov-21-G) | Potency (Tov112D)

CC(O)/C=C/C1C(C)C(O[C@@H]2O[C@H](CO)[C@@H](O)[C@H](O)[C@H]2O)C(O)CC1(C)C (stereo not given in full)
inactive: Potency (C33A) | Potency (CAOV3) | Potency (CASKI) | Potency (Es-2) | Potency (HeLa) | Potency (Hek293T) | Potency (JEG-3) | Potency (OV90) | Potency (PA-1) | Potency (Tov-21-G) | Potency (Tov112D)

CC(=O)O[C@@H]1[C@@H](O)[C@H](O[C@H]2CC[C@]34C[C@]35CC[C@]3(C)[C@@H]([C@@]6(C)CC[C@@H](C(C)(C)O)O6)[C@@H](O)C[C@@]3(C)[C@@H]5C[C@H](O[C@@H]3O[C@H](CO)[C@@H](O)[C@H](O)[C@H]3O)[C@H]4C2(C)C)OC[C@H]1O
inactive: Potency (C33A) | Potency (CAOV3) | Potency (CASKI) | Potency (Es-2) | Potency (HeLa) | Potency (Hek293T) | Potency (JEG-3) | Potency (OV90) | Potency (PA-1) | Potency (Tov-21-G) | Potency (Tov112D)

Cc1ccc(Cc2c(C)nc3nc(SCC(=O)NCCN4CCNCC4)nn3c2C)cc1
inactive: Potency (C33A) | Potency (CAOV3) | Potency (CASKI) | Potency (Es-2) | Potency (HeLa) | Potency (Hek293T) | Potency (JEG-3) | Potency (OV90) | Potency (PA-1) | Potency (Tov-21-G) | Potency (Tov112D)

CC/C=C/CC1=C(CCCCC(CCC(=O)O)OC(C)=O)CCC1=O (stereo not given)
inactive: Potency (C33A) | Potency (CAOV3) | Potency (CASKI) | Potency (Es-2) | Potency (HeLa) | Potency (Hek293T) | Potency (JEG-3) | Potency (OV90) | Potency (PA-1) | Potency (Tov-21-G) | Potency (Tov112D)

CC(C)(O)c1ccc2c(c1)C(O)C[C@H]1[C@](C)(C(=O)O)CCC[C@]21C (stereo not given in full)
inactive: Potency (C33A) | Potency (CAOV3) | Potency (CASKI) | Potency (Es-2) | Potency (HeLa) | Potency (Hek293T) | Potency (JEG-3) | Potency (OV90) | Potency (PA-1) | Potency (Tov-21-G) | Potency (Tov112D)

CC1OC(OC2C(OC3C(O[C@H]4CC[C@@]5(C)C(CC[C@]6(C)C5C(=O)C=C5C7CC(C)(C)CC(O)[C@]7(C)CC[C@]56C)C4(C)C)OC(C(=O)O)C(O)C3O)OCC(O)C2O)C(O)C(O)C1O (stereo not given in full)
inactive: activity change, negative = cytotoxicity (C33A) -11.1% [at 11.6 µM] | activity change, negative = cytotoxicity (CAOV3) -11.1% [at 11.6 µM] | activity change, negative = cytotoxicity (CASKI) -7.33% [at 11.6 µM] | activity change, negative = cytotoxicity (Es-2) -2.72% [at 11.6 µM] | activity change, negative = cytotoxicity (HeLa) 6.46% [at 11.6 µM] | activity change, negative = cytotoxicity (Hek293T) -13.7% [at 11.6 µM] | activity change, negative = cytotoxicity (JEG-3) -7.16% [at 11.6 µM] | activity change, negative = cytotoxicity (OV90) -4.31% [at 11.6 µM] | activity change, negative = cytotoxicity (PA-1) -3.12% [at 11.6 µM] | activity change, negative = cytotoxicity (Tov-21-G) 2.59% [at 11.6 µM] | activity change, negative = cytotoxicity (Tov112D) -1.77% [at 11.6 µM]

CCC(=O)O[C@H]1C(C)(C)[C@H]([C@@H](O)C(=O)OC)[C@]2(C)C(=O)[C@@]1(O)[C@H]1O[C@]13C1CC(=O)O[C@@H](c4ccoc4)[C@]1(C)CCC32 (stereo not given in full)
inactive: Potency (C33A) | Potency (CAOV3) | Potency (CASKI) | Potency (Es-2) | Potency (HeLa) | Potency (Hek293T) | Potency (JEG-3) | Potency (OV90) | Potency (PA-1) | Potency (Tov-21-G) | Potency (Tov112D)

COc1ccc(CNC(=O)c2sc3nc(C)cc(C)c3c2N)cc1
inactive: Potency (C33A) | Potency (CAOV3) | Potency (CASKI) | Potency (Es-2) | Potency (HeLa) | Potency (Hek293T) | Potency (JEG-3) | Potency (OV90) | Potency (PA-1) | Potency (Tov-21-G) | Potency (Tov112D)

C/C(=C/CO)CC[C@@H]1[C@@](C)(O)CCC2C(C)(C)CCC[C@]21C (stereo not given in full)
inactive: Potency (C33A) | Potency (CAOV3) | Potency (CASKI) | Potency (Es-2) | Potency (HeLa) | Potency (Hek293T) | Potency (JEG-3) | Potency (OV90) | Potency (PA-1) | Potency (Tov-21-G) | Potency (Tov112D)
